Compound activity: PubChem, National Center for Advancing Translational Sciences (NCATS)
This is a sample that favours compounds with a hit; in the whole collection about 2.4% have one here.
D2 PAM-1: positive allosteric modulators of human D2 dopamine receptor. AID 624464. DiscoveRx D2 beta-arrestin cells, luminescence, 90 min; 100% = 57 uM dopamine signal. 0.23% of 360,000 active. potentiation, % (no concentration beside the values). P14416; in the data active means potentiation above about 50%; inconclusive means mostly about 30% to 49%
Target sequence (P14416 whole entry, looked up): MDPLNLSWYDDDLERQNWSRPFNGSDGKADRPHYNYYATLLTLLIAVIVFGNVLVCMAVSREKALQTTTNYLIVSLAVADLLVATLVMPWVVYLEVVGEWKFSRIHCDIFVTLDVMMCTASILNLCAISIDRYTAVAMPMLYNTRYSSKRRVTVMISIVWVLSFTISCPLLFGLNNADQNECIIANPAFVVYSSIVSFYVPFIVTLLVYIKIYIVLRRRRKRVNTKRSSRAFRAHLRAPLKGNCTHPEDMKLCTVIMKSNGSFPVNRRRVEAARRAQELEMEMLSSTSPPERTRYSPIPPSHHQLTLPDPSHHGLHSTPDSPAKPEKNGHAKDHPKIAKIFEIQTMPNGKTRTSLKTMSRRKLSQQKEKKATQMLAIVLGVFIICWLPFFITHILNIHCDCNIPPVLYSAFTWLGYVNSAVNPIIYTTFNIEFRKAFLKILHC
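D2 cells co-treated with compound plus 50 nM dopamine (EC20) for 90 min at 37 deg C to detect potentiation. Beta-arrestin recruitment was read as enzyme-fragment luminescence after 1 h at ambient temperature. Full response was set by 57 uM dopamine.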
D2 ag-1: agonists of human D2 dopamine receptor; HEK293 T-REx D2 cells, calcium flux agonist mode; AID 485358; 0.53% of 340,000 active; activation, % at 2 µM;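 active means activation over 3 SD above normal in the single-dose calcium agonist read, cut at about 30% in these data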
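Tetracycline-induced HEK293 T-REx cells with force-coupled D2 receptor, plated overnight at 30 C, loaded with no-wash calcium dye. After a 10 s baseline, compound was pin-added and calcium flux read kinetically for 180 s; calcium rises flagged agonists.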
D2 PAM-2: positive allosteric modulators of human D2 dopamine receptor; HEK293 T-REx D2, calcium flux, EC20 dopamine potentiation; potentiation, % at 10 µM; 0.34% of 340,000 active;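 active means potentiation over 3 SD above the plate norm, cut at about 30% in these data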
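Calcium flux readout, no-wash dye, 1 read/s. Inducible HEK293 Trex D2 line, overnight 30 C. Compound alone 180 s (agonist flags), then EC20 dopamine, another 180 s to score potentiation.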
D2 antagonist: antagonists of human D2 dopamine receptor | P14416 | HEK293 TREx D2 cells, calcium flux, dopamine EC80 | inhibition, % at 10 µM | 2% of 340,000 active | AID 485344; in the data active means inhibition above about 30%; inactive means below that, where a call was filed
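Calcium flux kinetic readout in an inducible HEK293 TREx D2 line plated overnight at 30 C. After 180 s compound exposure, an EC80 dopamine challenge follows with another 180 s kinetic read to detect antagonism.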
D2 ag-2: human D2 receptor agonism in beta-arrestin assay; AID 624465; DiscoveRx PathHunter D2 beta-arrestin, luminescence, 90 min; 100% = 57 uM dopamine signal; 0.084% of 360,000 active; activation, % (test concentration not listed); in the data active means activation above about 40%; inconclusive means between about 15% and that limit
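Agonist mode: compounds alone added to overnight-plated D2 PathHunter cells for 90 min at 37 C, with 57 uM final dopamine (EC100) defining full response. Beta-arrestin recruitment detected by chemiluminescent reagent, read after 1 h at ambient temperature.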
Large screens that a line does not name were inactive.

COC1=CC(=Cc2c(N)n3nc(CC(=O)N4CCCCC4)sc3nc2=O)C=C(OC)C1=O	D2 ag-1 70
CCCCCCN(C(=O)CCCCCN1C(=O)NC(c2ccc(-c3ccccc3)cc2)C(C(=O)OCc2ccccc2)=C1C)C(C(=O)NCCCC)C1CCCCC1 (stereo unspecified)	none (no result: D2 PAM-1, D2 ag-2)
NS(=O)(=O)c1ccc(NC(=O)Cc2cccs2)cc1	D2 antagonist 38.6
Cc1ccc(C)c(CSc2nnc3[nH]c(=O)cc(-c4ccccc4)n23)c1	none (no result: D2 PAM-1, D2 antagonist, D2 ag-2)
Cc1ccc2nc(SCC(=O)Nc3ccc(C)c(Cl)c3)nc(=O)n2c1	D2 antagonist 34.7
Cc1cccc(Cn2c(C(C)(C)C)cc3cccnc32)c1	D2 antagonist 45
Cc1cc(C(=O)NCCCn2ccnc2)sc1-c1ccccc1	D2 antagonist 47.3
COc1ccccc1C/C(N)=N/OC(=O)c1ccc(C)c([N+](=O)[O-])c1	D2 PAM-1 145, D2 ag-2 inconclusive (no result: D2 ag-1, D2 antagonist)
COc1cc(/C=C/C(=O)CC(=O)/C=C/c2ccc(O)c(OC)c2)ccc1O	D2 ag-1 53
COc1ccccc1NC(=O)CCS(=O)(=O)c1ccc2c(c1)oc(=O)n2C	D2 antagonist 31
O=C(CSc1n[nH]c(-c2ccccc2)n1)NCCCc1ccccc1	none (no result: D2 PAM-1, D2 antagonist, D2 ag-2)
O=C(O)CN1C(=O)COc2cc(S(=O)(=O)N3CCCC3)ccc21	D2 antagonist 30.8
Cc1ccc(NC(=O)CCn2c(=O)[nH]c3ccsc3c2=O)cc1	none
COc1ccccc1C1CCN(Cc2c(C)[nH]c3ccccc23)CC1	D2 antagonist 56.2
CCOc1ccc(S(=O)(=O)NCc2ccc3c(c2)CCN3C(=O)c2ccc(C)cc2)cc1	none (no result: D2 PAM-1, D2 ag-1, D2 antagonist, D2 ag-2)
CC1CCCN(C(=O)CSc2nnc(-c3ccc(S(=O)(=O)N4CCOCC4)cc3)n2C)C1 (stereo unspecified)	none
O=C1OCCN1c1c(-c2ccccc2)c(-c2cccs2)nc2c(-c3ccccc3)cccc12	none
C=CCN(c1ccccc1)S(=O)(=O)c1cccc(C(=O)Nc2nnc(SCC)s2)c1	D2 antagonist 43
CN(C)C(CNC(=O)c1ccc(C(=O)c2ccccc2)cc1)c1ccccc1 (stereo unspecified)	none
COCCCN1C(=O)c2oc3ccccc3c(=O)c2C12C(=O)N(C)c1ccccc12 (stereo unspecified)	none (no result: D2 PAM-1, D2 antagonist, D2 ag-2)
O=C(NCc1cccnc1)C1CC(c2ccc(Cl)c(Cl)c2)=NO1 (stereo unspecified)	none (no result: D2 ag-1, D2 PAM-2, D2 antagonist)
COc1ccc(N(CC(=O)Nc2c(C)n(C)n(-c3ccccc3)c2=O)S(=O)(=O)c2ccc(C)cc2)cc1OC	D2 antagonist 35
COc1ccc2cc(C(C)C(=O)N3CCC(C(N)=O)CC3)ccc2c1 (stereo unspecified)	D2 PAM-2 32.3
OCCC1CN(Cc2ccc(F)cc2)CCN1CCCc1ccccc1 (stereo unspecified)	none
Cc1cccc(/C=N/NC(=O)c2cc3c(s2)-c2ccccc2CC3)c1	D2 antagonist 31.8
CN1C(=O)C(CC#N)(C2(CC#N)C(=O)N(C)c3ccccc32)c2ccccc21 (stereo unspecified)	none (no result: D2 PAM-1, D2 ag-1, D2 PAM-2, D2 antagonist)
Cc1ccccc1NCC(=O)N/N=C/C(Br)=C/c1ccccc1	D2 PAM-2 33
COc1ccc(Cl)cc1NS(=O)(=O)c1cccc(C(=O)NCC(c2ccco2)N(C)C)c1 (stereo unspecified)	D2 antagonist 60.4
COc1cc(F)ccc1CN1CCC(C(=O)Nc2ccc(Oc3ccccc3)nc2)CC1	D2 antagonist 40
CCCS(=O)(=O)NC(=O)C1(C)CCCN(C(=O)c2ccccc2OC(F)(F)F)C1 (stereo unspecified)	none (no result: D2 ag-1, D2 PAM-2, D2 antagonist)
COc1ccc(C(CC(=O)O)NC(=O)C2CCCCC2)cc1 (stereo unspecified)	none
COc1ccc(CNc2nc3ccccc3n2CCN2CCCCC2)c(OC)c1	none
COc1cc(C(=O)ON=C2C=C(C)C(=O)C(C)=C2)cc(OC)c1OC	D2 PAM-1 64
CC(=O)NC12CC3CC(C1)CC(C(=O)OCC(=O)Nc1c(F)cccc1F)(C3)C2	D2 antagonist 37
CCOc1cccc(CN2CCCC(C(=O)c3cc(Cl)ccc3OC)C2)c1O (stereo unspecified)	D2 antagonist 65.6
COC(=O)c1[nH]c2ccc(Cl)cc2c1NC(=O)C1CC1	none
COc1cc(CNCc2cc(OC)c(OC)c(OC)c2)cc(OC)c1	D2 antagonist 30
COc1ccc(CN2CCN(C(c3ccc(F)cc3)c3ccc(F)cc3)CC2)c(OC)c1OC	none (no result: D2 ag-1, D2 PAM-2, D2 antagonist)
C=CCN1C(=O)/C(=C/C=C2/N(CC)c3ccc(S(=O)(=O)N(C)C)cc3N2CC)SC1=S	D2 ag-1 52
COc1ccc(C2CC(c3cccs3)=NN2c2ccc(C=O)cc2)cc1 (stereo unspecified)	D2 ag-1 31
C=CCc1ccccc1OCCNCc1ccccc1	D2 antagonist 69
Cc1ccc(S(=O)(=O)N(C)c2ccc(OCC(=O)Nc3nnc(C4CC4)s3)cc2)cc1	none
CCN1CCOC(=O)C1CC(=O)Nc1ccc(Br)cc1 (stereo unspecified)	none (no result: D2 PAM-1, D2 antagonist, D2 ag-2)
CCN(CCNc1ccc(Cl)cc1[N+](=O)[O-])C(=O)c1cc([N+](=O)[O-])c(N(C)C)cc1OC	D2 antagonist 34
O=C(CSc1nnc(C2CC2)n1Cc1ccccc1)N1CCN(S(=O)(=O)c2ccccc2)CC1	none
Cc1cc(C)n(CCn2nc(C)cc2C)n1	D2 antagonist 41
Cc1ccc(S(=O)(=O)Nc2cc(=O)[nH]c3c2CCC3)cc1	D2 antagonist 37.0
COc1ccc(CC(=O)OC(C)C(=O)c2ccc(C)cc2)cc1 (stereo unspecified)	none
Cc1cc(=O)c2ccccc2n1Cc1ccccc1	none
COc1ccccc1C=Cc1ccnc2ccccc12	none (no result: D2 ag-1, D2 PAM-2, D2 antagonist)
CCC(C)c1ccccc1NC(=O)COC(=O)c1ccc2[nH]c3c(c2c1)CCCC3 (stereo unspecified)	D2 antagonist 70.5
O=C(NCCS(=O)(=O)N1CCN(c2cccc(Cl)c2)CC1)C1CCCC1	none
C=Cc1ccc(CN2C(=O)c3ccccc3Sc3ccc(C(=O)OCc4ccco4)cc32)cc1	none (no result: D2 PAM-1, D2 antagonist, D2 ag-2)
CCc1nc(N)nc(N)c1-c1ccc(Cl)c(N=[N+]=[N-])c1	none (no result: D2 ag-1, D2 PAM-2, D2 antagonist)
Cc1sc(NC(=O)c2cccs2)c(C(=O)OC(C)C)c1C	D2 antagonist 31.3
OCC1(CCc2ccccc2)CCN(Cc2cnc(N3CCCC3)s2)CC1	none (no result: D2 ag-1, D2 PAM-2, D2 antagonist)
CN(c1ccccc1)S(=O)(=O)c1cccc(C(=O)NCc2ccccc2CN2CCCC2)c1	D2 antagonist 39.3
CC(=O)c1ccc(S(=O)(=O)NCCC(=O)OCC(=O)NCCc2ccccc2)cc1	none
